Assay in all cases: NCI-60 one-dose screen, 48 h (100 = growth as untreated, 0 = no growth, -100 = all killed)
Assay [1] concerns DU-145 prostate. The settings on record: 10 µM.
In assay [2] the test system is K-562 leukemia. As to conditions: 10 µM.
The test system of assay [3] is MALME-3M melanoma. The settings on record: 10 µM.
For assay [4], the system named is MDA-MB-231 breast. As to conditions: 10 µM.
In assay [5] the test system is SF-268 CNS. As to conditions: 10 µM.
In assay [6] the test system is SF-295 CNS. The settings on record: 10 µM.
Assay [7] deals with SF-539 CNS. The settings on record: 10 µM.
Assay [8] deals with UACC-257 melanoma. As to conditions: 10 µM.
Assay [9] has as its system M14 melanoma. As to conditions: 10 µM unless noted.
For assay [10], the system named is HCT-15 colon. The settings on record: 10 µM.
The subject of assay [11] is HT29 colon. The settings on record: 10 µM.
The test system of assay [12] is SNB-75 CNS. The settings on record: 10 µM.
For assay [13], the system named is U251 CNS. As to conditions: 10 µM.
In assay [14] the test system is PC-3 prostate. The settings on record: 10 µM.
The test system of assay [15] is SK-MEL-5 melanoma. The settings on record: 10 µM.
For assay [16], the system named is UACC-62 melanoma.
Assay [17] relates to LOX IMVI melanoma. As to conditions: 10 µM.
Assay [18] concerns SK-MEL-28 melanoma. The settings on record: 10 µM.
Assay [19] deals with RXF 393 renal. The settings on record: 10 µM.
For assay [20], the system named is SNB-19 CNS. The settings on record: 10 µM.

Several values for one entry are separate records, joined by “and”; a condition that tells them apart may be missing. Identical values can stand only once. The panel holds about 83,000 compounds, 20% with a hit somewhere; the sample as a whole holds those more often.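 The endpoint reported here, percent growth, reads 100 for growth as untreated, 0 for no net growth and -100 for all cells dead.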 Activity calls are given as the source filed them. Rule for the calls: active = growth percent below 10; inactive = the rest.

Consider `O=C1C=CC(=O)N1c1ccc(N2C(=O)C=CC2=O)cc1`, for which the growth in [1] was 122% (inactive); in assay [2], -6.5% (active); in assay [3], 85.7% (inactive); in [4] it was 115% (inactive); in assay [5] it was 112% (inactive); in assay [6], 109% (inactive). In addition, the growth in assay [7] is 87% (inactive); in assay [8] it was 113% (inactive); in [9], 98.3% (inactive); in assay [10] it was 91.4% (inactive); in assay [11], 105% (inactive); in assay [12], 95.6% (inactive). For the same compound, the growth in assay [13] is 101% (inactive); in [14] it was 112% (inactive); in assay [15], 103% (inactive); in assay [16] (10 µM), 96.5% (inactive); in [17], 85% (inactive); in [18] it was 135% (inactive).

Consider `CN(C)CCNc1cccc2sc3ccc(O)cc3c(=O)c12`, for which the growth was 43.6% (inactive) in assay [1]; 22.7% (inactive) in [2]; 1.1% (active) in assay [3]; 47.2% (inactive) in [4]; 60.2% (inactive) in [19]; 23.5% (inactive) in assay [5]. Besides, the growth is -12.9% (active) in assay [6]; 35.9% (inactive) in [7]; 53.8% (inactive) in [9]; 26.9% (inactive) in [10]; 6.36% (active) in assay [11]; 31.8% (inactive) in assay [12]. The growth in assay [20] was 57.4% (inactive); in [14], 38.7% (inactive); in assay [15] it was 44% (inactive); in [16] (10 µM) it was 57.8% (inactive); in assay [17], 18.3% (inactive); in [18], 69.2% (inactive).

Regarding `NCc1c(O)ccc2ccccc12`, the growth in assay [1] is 109% (inactive); in assay [2], 99.1% (inactive); in [3], 96.6% (inactive); in assay [4] it was 105% (inactive); in assay [19], 102% (inactive); in [5], 97.2% (inactive). Moreover, the growth in assay [6] is 75.5% (inactive); in [7], 92.8% (inactive); in [8], 95.6% (inactive); in assay [9] it was 90.8% (inactive); in assay [10], 98.2% (inactive); in assay [11], 103% (inactive). For the same compound, the growth in [12] was 73.5% (inactive); in assay [13], 103% (inactive); in assay [14], 84.9% (inactive); in assay [15], 86.3% (inactive); in assay [16] (10 µM), 95.4% (inactive); in assay [17], 101% (inactive). Besides, the growth in assay [18] was 105% (inactive).

Consider `O=C(CCc1ccccc1)ON1C(=S)C(c2ccccc2)(c2ccccc2)N=C1Sc1ccccc1`, for which, in assay [16] (100 µM), the growth is 10.7% (inactive) and 0.462% (active).

For the compound `O=[N+]([O-])c1cc(S(=O)(=O)Nc2ccccc2)ccc1Cl`, the growth in assay [2] was 83.9% (inactive); in assay [3] it was 105% (inactive); in assay [4], 110% (inactive); in assay [19], 114% (inactive); in assay [5], 99.6% (inactive); in [6], 97.2% (inactive). Besides, the growth in [7] is 102% (inactive); in [8], 88% (inactive); in assay [9] it was 88.7% (inactive); in assay [10], 96.5% (inactive); in assay [11], 101% (inactive); in [12], 69.3% (inactive). Moreover, the growth in assay [20] was 95.5% (inactive); in assay [13] it was 100% (inactive); in [14], 94.3% (inactive); in assay [15] it was 92.8% (inactive); in [16] (10 µM), 84.7% (inactive); in assay [17], 77.6% (inactive). Moreover, the growth in [18] is 102% (inactive).

`N#CC(=C1C=CC(=NO)C=C1)c1ccccc1`: the growth in assay [1] is -66.7% (active); in [2] it was 11.9% (inactive); in [3], 59.1% (inactive); in assay [4], -4.14% (active); in assay [5], -24% (active); in assay [6], 19.6% (inactive). Also, the growth was -58.7% (active) in assay [7]; 65.6% (inactive) in [8]; -36.5% (active) in [9]; 9.7% (active) in assay [10]; 1.57% (active) in assay [11]; -1.66% (active) in assay [12]. In addition, the growth in [20] is 59.6% (inactive); in assay [13] it was 9.88% (active); in [14] it was 3.44% (active); in [15] it was 2.56% (active); in [17], -6.53% (active); in assay [18], 76.3% (inactive).

Consider `O=Nc1ccc(Nc2ccccc2)cc1`, for which the growth was 94.9% (inactive) in assay [1]; 13.4% (inactive) in [2]; 104% (inactive) in assay [3]; 62.5% (inactive) in assay [4]; 86.5% (inactive) in [19]; 86% (inactive) in [5]. The growth in [6] was 101% (inactive); in assay [7], 67.7% (inactive); in assay [9] it was 89.7% (inactive); in assay [10] it was 81.2% (inactive); in [11] it was 95.1% (inactive); in assay [12], 80.4% (inactive). The growth in assay [20] was 98.3% (inactive); in assay [13], 87.8% (inactive); in assay [14], 82.8% (inactive); in assay [15], 87.9% (inactive); in assay [16] (10 µM), 96.9% (inactive); in [17], 23.5% (inactive). Besides, the growth in assay [18] was 120% (inactive).

For the compound `COc1cc(N)ccc1Nc1c2ccccc2nc2ccccc12`, the growth in assay [1] was 39.7% (inactive); in [2], 1.11% (active); in assay [3], 95.7% (inactive); in assay [4], 56.4% (inactive); in assay [19], 95.1% (inactive); in assay [5], 10.4% (inactive). Besides, the growth in assay [6] is 91.5% (inactive); in assay [9], 94.1% (inactive); in [10], -10.1% (active); in assay [11], -62.4% (active); in assay [12], 91% (inactive); in [20], 99.7% (inactive). The growth is 59% (inactive) in assay [14]; 85% (inactive) in [15]; 89.6% (inactive) in assay [16] (10 µM); -23.6% (active) in [17]; 107% (inactive) in assay [18].

As to `Cc1cc(Cl)ccc1NC(=O)/C(Cl)=C1/Sc2ccccc2NC1=O`, the growth in assay [1] is 121% (inactive); in assay [2], 88.7% (inactive); in [3], 109% (inactive); in [4], 80.4% (inactive); in assay [5] it was 103% (inactive); in assay [6], 118% (inactive). In addition, the growth is 94% (inactive) in assay [7]; 103% (inactive) in assay [8]; 83.8% (inactive) in assay [9]; 88.2% (inactive) in assay [10]; 107% (inactive) in assay [11]; 70.8% (inactive) in assay [12]. Also, the growth is 94% (inactive) in [20]; 94.7% (inactive) in assay [13]; 78% (inactive) in assay [14]; 90% (inactive) in assay [15]; 74% (inactive) in [16] (10 µM); 73.6% (inactive) in [17]. The growth in [18] was 125% (inactive).

As for `COc1ccc(C(C#N)=C2C=CC(=NO)C=C2)cc1`, the growth in assay [1] was 72.4% (inactive); in assay [2], 46.6% (inactive); in assay [3], 103% (inactive); in assay [4], 96.3% (inactive); in [19], 113% (inactive); in [5], 80.9% (inactive). Also, the growth in assay [6] is 106% (inactive); in [7] it was 79% (inactive); in assay [8] it was 58.1% (inactive); in assay [9], 79.1% (inactive); in [10], 91.5% (inactive); in assay [12], 91.6% (inactive). Also, the growth in assay [20] is 111% (inactive); in assay [13] it was 53.9% (inactive); in assay [14], 50.4% (inactive); in assay [15] it was 80.3% (inactive); in assay [16] (10 µM), 66.3% (inactive); in [17], 59.5% (inactive). Also, in assay [18], the growth was 106% (inactive).

The record behind these values is PubChem BioAssay (NCI).
